Assay results taken from PubChem BioAssay (NCATS).
Inconclusive results are not listed. A call without a number means that no potency is given here. Activity calls are given as the source filed them. The call rests on the fitted dose curve; in most records, active means well fitted inhibition curve with a large enough effect; inconclusive means small, poorly fitted or top-dose-only effect; inactive means no such curve, though single readings can be large or run the other way. Starred links: 1 amine or outer side, 2 acyl side, 3 side chain; linkers in the order of their positions; H or OH if unused. Positions of bridges follow the written chain, without caps; N, C: chain ends. Non-standard residues stand in square brackets, D forms with d. Residues, ends and D or L forms follow the SMILES beside them. Chains are numbered I, II in the order given. Actinocin(9to1) = Cc1c2oc3c(C)ccc(C(=O)[*:1])c3nc-2c(C(=O)[*:2])c(N)c1=O; NMeV = CN[CH](C(=O)O)C(C)C; Sar = CNCC(=O)O

Assay: qHTS assay for measurement of the activity of small molecule inhibitors on Zika virus induced Caspase-3 activity in human iPSC derived neural progenitor cells (hNPCs) (AID 1224857); further: nearly all actives have a fitted effect of over 65% in size
Conditions: hNPCs ZIKV-induced caspase-3/7, Caspase-Glo luminescence, 6 h; series mostly up to 45.7 µM
In short: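 Percent inhibition of virus-induced caspase-3/7 luminescence (Caspase-Glo), scaled between uninfected cells and Zika-infected cells. hNPCs received compound 1 hr before ZIKV at 2 FFU/cell, with 6 hours infection at 37 C.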

Compound | Potency
CCN1CCN(C(=O)N[C@H](C(=O)N[C@@H]2C(=O)N3C(C(=O)O)=C(CSc4nnnn4C)CS[C@@H]23)c2ccc(O)cc2)C(=O)C1=O | inactive
Cn1c(Nc2ccc(C(F)(F)F)cc2)nc2cc(Oc3ccnc(-c4ncc(C(F)(F)F)[nH]4)c3)ccc21 | inactive
CC(C)(O)[C@H]1CC[C@@](C)([C@H]2[C@@H](O)C[C@@]3(C)[C@@H]4C[C@H](O[C@@H]5O[C@H](CO)[C@@H](O)[C@H](O)[C@@H]5O)[C@H]5C(C)(C)[C@@H](O[C@@H]6OC[C@@H](O)[C@H](O)[C@@H]6O)CC[C@@]56C[C@@]46CC[C@]23C)O1 | inactive
CC(=O)O[C@H]1C[C@@H]2CC[C@H]3[C@H]4C[C@H]([N+]5(C)CCCCC5)[C@@H](OC(C)=O)[C@@]4(C)CC[C@@H]3[C@@]2(C)C[C@H]1[N+]1(C)CCCCC1 | inactive
O=C1c2c(O)cccc2[C@@H]([C@@H]2O[C@H](CO)[C@@H](O)[C@H](O)[C@H]2O)c2cc(CO)cc(O)c21 | inactive
Nc1nc(=O)n([C@H]2C[C@H](O)[C@@H](CO)O2)cc1F | inactive
O=C(O)CCCCC(CCSCc1ccccc1)SCc1ccccc1 (stereo not given) | inactive
OCCNC1CCCc2c1[nH]c1ccc(-c3ccccc3)cc21 (stereo not given) | inactive
C=C1C(=O)O[C@H]2[C@@H]1CCC(C)=CCC[C@@]1(C)O[C@@H]21 | inactive
CCCNC(=O)[C@H]1O[C@H]1C(=O)N[C@H](C(=O)N1CCC[C@@H]1C(=O)OC)C(C)CC (stereo not given in full) | inactive
CC(C)(O)Cn1c(NC(=O)c2ccc(-c3cn[nH]c3)s2)nc2cc(CN3CCOCC3)ccc21 | inactive
CC[C@H](CC[C@@H](C)[C@H]1CC[C@H]2[C@@H]3CC=C4C[C@@H](O)CC[C@]4(C)[C@@H]3CC[C@]12C)C(C)C | inactive
Nc1ccc(C(=O)Nc2cccc(-c3nc(N4CCOCC4)c4oc5ncccc5c4n3)c2)cn1 | inactive
CC(=O)OCC(=O)[C@@]12N=C(C)O[C@H]1C[C@H]1[C@@H]3CCC4=CC(=O)C=C[C@]4(C)[C@@H]3[C@@H](O)C[C@@]12C | inactive
COC(=O)[C@@H]1[C@H]2C[C@@H]3c4[nH]c5ccccc5c4CCN3C[C@@H]2CC[C@@H]1O | inactive
Cc1c2oc3c(C)ccc(C(=O)NC4C(=O)NC(C(C)C)C(=O)N5CCCC5C(=O)N(C)CC(=O)N(C)C(C(C)C)C(=O)OC4C)c3nc-2c(C(=O)NC2C(=O)NC(C(C)C)C(=O)N3CCCC3C(=O)N(C)CC(=O)N(C)C(C(C)C)C(=O)OC2C)c(N)c1=O (stereo not given) (I: TVP[Sar][NMeV] / II: TVP[Sar][NMeV]; ester I:1-I:C, II:1-II:C; linker I:N-II:N via Actinocin(9to1); configuration not given here) | inactive
C[C@H]1C[C@H]2[C@@H]3CCC4=CC(=O)C=C[C@]4(C)[C@@H]3C(=O)C[C@]2(C)[C@@]1(O)C(=O)CO | inactive
CC(=CC(=O)Nc1ccccc1C(=O)O)c1ccc2ccccc2c1 | inactive
C[C@H](NC(=O)[C@@H](O)c1cc(F)cc(F)c1)C(=O)N[C@@H]1C(=O)N(C)c2ccccc2-c2ccccc21 | inactive
O=C1NCCc2[nH]c(-c3ccncc3)cc21 | inactive
Cc1noc(-c2ccc(CSCCC(=O)O)cc2)c1NC(=O)OC(C)c1ccccc1Cl (stereo not given) | inactive
CC[C@H]1OC(=O)[C@H](C)[C@@H](O[C@H]2C[C@@](C)(OC)[C@@H](O)[C@H](C)O2)[C@H](C)[C@@H](O[C@@H]2O[C@H](C)C[C@H](N(C)C)[C@@H]2O)[C@](C)(OC)C[C@@H](C)C(=O)[C@H](C)[C@@H](O)[C@]1(C)O | inactive
CC(=O)SCC(Cc1ccccc1)C(=O)NCC(=O)OCc1ccccc1 (stereo not given) | inactive
COc1cccc2c1C(=O)c1c(O)c3c(c(O)c1C2=O)C[C@@](O)(C(=O)CO)C[C@@H]3O[C@H]1C[C@H](N)[C@@H](O)[C@H](C)O1 | inactive
CC(C)Oc1ccc(C(=O)N[C@H](CNC(=O)CN(C)C)Cc2ccc(-c3cn4cccc([C@H](C)O)c4n3)cc2)cc1Cl | inactive
N#Cc1cc(NC(=O)Nc2nnc(-c3ccncc3)s2)ccc1-c1cn[nH]c1 | inactive

Assay: qHTS assay for measurement of the activity of small molecule inhibitors on Zika virus induced Caspase-3 activity in human astrocytoma cells (AID 1224859)
Conditions: SNB-19 ZIKV-induced caspase-3/7, luminescence, 6 h; series mostly up to 45.7 µM
In short: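 Luminescent caspase-3/7 read-out (30 min reagent, room temperature) in human SNB-19 cells infected 6 h with ZIKV (2 FFU/cell) after 1 h compound pre-incubation; Data were normalised to uninfected and infected wells.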

Compound | Potency
CCCCCCCCCCCCCCCC(=O)OC[C@@H](NC(=O)C(Cl)Cl)[C@H](O)c1ccc([N+](=O)[O-])cc1 | inactive
Cn1cc(C[C@@H](N)C(=O)O)c2ccccc21 | inactive
Cc1cc(-c2nnc3n2CCCCC3)c(C)n1-c1ccccc1 | inactive
O=[N+]([O-])c1cn2c(n1)OC[C@@H](OCc1ccc(OC(F)(F)F)cc1)C2 | inactive
N[C@H]1CN(c2c(F)cc3c(=O)c(C(=O)O)cn(C4C[C@@H]4F)c3c2Cl)CC12CC2 (stereo not given in full) | inactive
C=CC1=C(C(=O)O)N2C(=O)[C@@H](NC(=O)C(=NO)c3csc(N)n3)[C@H]2SC1 | inactive
C[C@@H](Cc1cc2c(c(C(N)=O)c1)N(CCCO)CC2)NCCOc1ccccc1OCC(F)(F)F | inactive
C[C@H]1COc2c(N3CCN(C)CC3)c(F)cc3c(=O)c(C(=O)O)cn1c23 | inactive
C=CCNC1=C2C[C@@H](C)C[C@H](OC)[C@@H](O)[C@@H](C)C=C(C)[C@H](OC(N)=O)[C@@H](OC)C=CC=C(C)C(=O)NC(=CC1=O)C2=O | inactive
COC(=O)[C@H](CCCN=C(N)N)NS(=O)(=O)c1ccc(C)cc1 | inactive
CCCNS(=O)(=O)Nc1ncnc(OCCOc2ncc(Br)cn2)c1-c1ccc(Br)cc1 | inactive
Cn1cc(C=CC(=O)c2cccc(F)c2)cc1C=CC(=O)NO | inactive
C[C@@H]1CC[C@@]2(OC1)OC1CC3C4CC=C5CC(O)CCC5(C)C4CCC3(C)C1[C@@H]2C (stereo not given in full) | inactive
Cn1c(Nc2ccc(C(F)(F)F)cc2)nc2cc(Oc3ccnc(-c4ncc(C(F)(F)F)[nH]4)c3)ccc21 | inactive
CC(C)(O)[C@H]1CC[C@@](C)([C@H]2[C@@H](O)C[C@@]3(C)[C@@H]4C[C@H](O[C@@H]5O[C@H](CO)[C@@H](O)[C@H](O)[C@@H]5O)[C@H]5C(C)(C)[C@@H](O[C@@H]6OC[C@@H](O)[C@H](O)[C@@H]6O)CC[C@@]56C[C@@]46CC[C@]23C)O1 | inactive
CC(=O)O[C@H]1C[C@@H]2CC[C@H]3[C@H]4C[C@H]([N+]5(C)CCCCC5)[C@@H](OC(C)=O)[C@@]4(C)CC[C@@H]3[C@@]2(C)C[C@H]1[N+]1(C)CCCCC1 | inactive
O=C1c2c(O)cccc2[C@@H]([C@@H]2O[C@H](CO)[C@@H](O)[C@H](O)[C@H]2O)c2cc(CO)cc(O)c21 | inactive

Compound | Potency
Nc1nc(=O)n([C@H]2C[C@H](O)[C@@H](CO)O2)cc1F | inactive
O=C(O)CCCCC(CCSCc1ccccc1)SCc1ccccc1 (stereo not given) | inactive
OCCNC1CCCc2c1[nH]c1ccc(-c3ccccc3)cc21 (stereo not given) | inactive
C=C1C(=O)O[C@H]2[C@@H]1CCC(C)=CCC[C@@]1(C)O[C@@H]21 | inactive
CCCNC(=O)[C@H]1O[C@H]1C(=O)N[C@H](C(=O)N1CCC[C@@H]1C(=O)OC)C(C)CC (stereo not given in full) | inactive
CC[C@H](CC[C@@H](C)[C@H]1CC[C@H]2[C@@H]3CC=C4C[C@@H](O)CC[C@]4(C)[C@@H]3CC[C@]12C)C(C)C | inactive
Nc1ccc(C(=O)Nc2cccc(-c3nc(N4CCOCC4)c4oc5ncccc5c4n3)c2)cn1 | inactive
CC(=O)OCC(=O)[C@@]12N=C(C)O[C@H]1C[C@H]1[C@@H]3CCC4=CC(=O)C=C[C@]4(C)[C@@H]3[C@@H](O)C[C@@]12C | inactive
COC(=O)[C@@H]1[C@H]2C[C@@H]3c4[nH]c5ccccc5c4CCN3C[C@@H]2CC[C@@H]1O | inactive
Cc1c2oc3c(C)ccc(C(=O)NC4C(=O)NC(C(C)C)C(=O)N5CCCC5C(=O)N(C)CC(=O)N(C)C(C(C)C)C(=O)OC4C)c3nc-2c(C(=O)NC2C(=O)NC(C(C)C)C(=O)N3CCCC3C(=O)N(C)CC(=O)N(C)C(C(C)C)C(=O)OC2C)c(N)c1=O (stereo not given) (I: TVP[Sar][NMeV] / II: TVP[Sar][NMeV]; ester I:1-I:C, II:1-II:C; linker I:N-II:N via Actinocin(9to1); configuration not given here) | inactive
C[C@H]1C[C@H]2[C@@H]3CCC4=CC(=O)C=C[C@]4(C)[C@@H]3C(=O)C[C@]2(C)[C@@]1(O)C(=O)CO | inactive
C[C@H](NC(=O)[C@@H](O)c1cc(F)cc(F)c1)C(=O)N[C@@H]1C(=O)N(C)c2ccccc2-c2ccccc21 | inactive
O=C1NCCc2[nH]c(-c3ccncc3)cc21 | inactive
CC[C@H]1OC(=O)[C@H](C)[C@@H](O[C@H]2C[C@@](C)(OC)[C@@H](O)[C@H](C)O2)[C@H](C)[C@@H](O[C@@H]2O[C@H](C)C[C@H](N(C)C)[C@@H]2O)[C@](C)(OC)C[C@@H](C)C(=O)[C@H](C)[C@@H](O)[C@]1(C)O | inactive
CC(=O)SCC(Cc1ccccc1)C(=O)NCC(=O)OCc1ccccc1 (stereo not given) | inactive
COc1cccc2c1C(=O)c1c(O)c3c(c(O)c1C2=O)C[C@@](O)(C(=O)CO)C[C@@H]3O[C@H]1C[C@H](N)[C@@H](O)[C@H](C)O1 | inactive
N#Cc1cc(NC(=O)Nc2nnc(-c3ccncc3)s2)ccc1-c1cn[nH]c1 | inactive
